# Experimental data taken from the supplement of paper PMC12636033.
# ± gives the standard deviation of the averaged measurements. Over roughly 33,000 sequences, “E-score (rank enrichment, -0.5 to 0.5)” has its median near -0.0068; the highest 2% begin near 0.24. The entries come from a sample that favours the highest values as a whole.
# System: muMax20 (Max(13-93) K31hArg/K57hArg, M65Nle)
# Assay: PBM 8-mer E-score (E-score (rank enrichment, -0.5 to 0.5)); higher = stronger preferential binding
# Method: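 Protein binding microarray (universal PBM chip covering all 10-mers in fixed probe flanks) with chemically synthesized human Max(13-93) bHLH-LZ analogs (not full-length Max) bearing noncanonical residues (hArg, Tha, Aib, Nle at 65) and aromatic Cys staples. Read-out per 8-mer (and its reverse complement): E-score (rank-based enrichment, -0.5 to 0.5) and Z-score of median probe intensity.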
row,Sequence,PBM 8-mer E-score
1,ATACGTAC,0.188 ± 0.074
2,GCATCAGA,0.0605 ± 0.012
3,ATTTCACC,0.0208 ± 0.092
4,AAAAGCAT,0.243 ± 0.018
5,AATACGAG,0.1434 ± 0.0014
6,ACAAAAAT,0.241 ± 0.05
7,CACCGCTG,-0.316 ± 0.09
8,ATCTGGAG,-0.0378 ± 0.089
9,CTTTTGTA,0.151 ± 0.01
10,AGTATACA,0.175 ± 0.1
11,AGAACTAC,0.126 ± 0.015
12,AAAACAGC,0.0469 ± 0.026
13,ACGATAGA,-0.0358 ± 0.083
14,AAGTGCAT,0.132 ± 0.029
15,AAGTCTTC,0.0741 ± 0.052
16,TGTAGTAA,0.258 ± 0.033
17,GGTAAGGA,-0.00502 ± 0.057
18,ACGTATTG,0.0861 ± 0.067
19,ACCAATTG,0.211 ± 0.013
20,CTGTATAA,0.191 ± 0.029
21,AGTGGCCC,-0.0606 ± 0.016
22,AACGTTAG,0.091 ± 0.026
23,AATATTTG,0.167 ± 0.11
24,AACATATG,0.136 ± 0.027
25,ATTTTGAA,0.253 ± 0.084

row,Sequence,PBM 8-mer E-score
1,ACACGTAC,0.137 ± 0.036
2,GGGGCGAA,0.0451 ± 0.035
3,CACGCGAC,0.245 ± 0.15
4,TATAAACA,0.234 ± 0.022
5,AAACATGT,0.331 ± 0.04
6,CCCACGGA,-0.0746 ± 0.039
7,CTAATAAA,0.163 ± 0.024
8,AAACGCGA,0.0862 ± 0.15
9,ATCTCAAT,0.0437 ± 0.22
10,ACCCACCA,0.0656 ± 0.034
11,ACGTGACT,0.234 ± 0.088
12,GAAACCCC,-0.0104 ± 0.014
13,ACAATAAT,0.286 ± 0.0027
14,CATGTTTC,0.143 ± 0.045
15,GTATATTA,0.28 ± 0.025
16,AAGCACTT,0.132 ± 0.045
17,CAACAGAG,-0.088 ± 0.056
18,CCTTATTA,0.28 ± 0.04
19,ACTTTAGC,-0.00298 ± 0.1
20,GTTACCTA,0.0231 ± 0.039
21,AGAAAGAT,0.061 ± 0.093
22,AATGAATC,-0.0408 ± 0.034
23,ATTTCCTA,0.137 ± 0.029
24,CAGACACG,-0.0512 ± 0.046
25,CCAATGAG,-0.095 ± 0.001

row,Sequence,PBM 8-mer E-score
1,GATAAAAC,0.203 ± 0.078
2,AGTACTAG,0.029 ± 0.019
3,GTGGACGA,-0.0727 ± 0.036
4,CCTAATTA,0.0515 ± 0.15
5,CCTGTCCA,-0.131 ± 0.17
6,AATATTAC,0.281 ± 0.066
7,AAAAACCT,0.25 ± 0.024
8,GCGAAGCA,0.0453 ± 0.032
9,GATTATAA,0.242 ± 0.016
10,AATAGGGG,0.0563 ± 0.032
11,AATAATAA,0.277 ± 0.011
12,CGCGGGTA,-0.0475 ± 0.074
13,GCATTTAA,0.0477 ± 0.11
14,ATACTAGG,0.138 ± 0.032
15,CATATAAA,0.329 ± 0.056
16,AATCACGT,0.385 ± 0.046
17,GAAATACA,0.132 ± 0.063
18,ATAAGGTC,0.218 ± 0.028
19,CACGTTTA,0.0929 ± 0.011
20,CCATGTGA,0.268 ± 0.088
21,GAAAAAAC,0.178 ± 0.042
22,ACGTGACG,0.271 ± 0.058
23,AATGAATA,0.275 ± 0.093
24,CGAATATC,-0.0375 ± 0.072
25,TGCATTAA,0.277 ± 0.062

row,Sequence,PBM 8-mer E-score
1,CCTCGTTA,-0.00353 ± 0.0057
2,AGCATTAA,0.232 ± 0.0024
3,CTAAAGTA,0.00517 ± 0.053
4,AATAATAT,0.244 ± 0.011
5,AAATTTCG,0.186 ± 0.12
6,CGTGCACA,0.098 ± 0.028
7,TAACAATA,0.257 ± 0.033
8,GGGGGTGA,-0.107 ± 0.1
9,CAACTATA,0.108 ± 0.0066
10,GACCACAC,0.0455 ± 0.029
11,TATGTGAA,0.299 ± 0.074
12,ATTTGTCA,0.123 ± 0.0081
13,AATAATCA,0.08847 ± 8.5e-05
14,GCCTCTCC,0.0347 ± 0.12
15,GTGTCTAA,0.0915 ± 0.069
16,ATTATTTG,0.212 ± 0.051
17,CTCCTAGC,-0.136 ± 0.081
18,CCTTTACC,0.023 ± 0.2
19,AATAGGTA,0.251 ± 0.073
20,CGAGAAGA,0.0468 ± 0.0088
21,TAGATCTA,0.0708 ± 0.14
22,ACTGCAAA,0.0247 ± 0.1
23,AATCAGCT,0.298 ± 0.065
24,GAATTCCA,0.017 ± 0.13
25,AACAACAA,0.243 ± 0.0063

row,Sequence,PBM 8-mer E-score
1,ATGAATAG,0.172 ± 0.08
2,CATACACG,0.166 ± 0.029
3,CCATATCA,0.0749 ± 0.018
4,GACACCAA,-0.0812 ± 0.037
5,CCATAGAC,-0.0388 ± 0.035
6,AGCTGTAC,-0.0262 ± 0.13
7,AACATGTC,0.12 ± 0.025
8,AACAATTC,0.127 ± 0.014
9,ATTAATGG,0.0317 ± 0.074
10,CCGAGCGA,-0.223 ± 0.081
11,CCCACCCG,0.186 ± 0.028
12,AGGGTTTC,-0.0163 ± 0.01
13,ATATACAC,0.169 ± 0.004
14,GGTGCAAA,0.0271 ± 0.074
15,ATATTTAC,0.196 ± 0.025
16,CGACAAGA,-0.0978 ± 0.12
17,CAAAACCA,0.0801 ± 0.046
18,ATACAACA,0.254 ± 0.025
19,AAGCATGT,0.218 ± 0.064
20,GATTAACA,0.156 ± 0.037
21,ATAAACTA,0.276 ± 0.041
22,AAACGAGA,0.18 ± 0.13
23,AAAGTAGA,0.0577 ± 0.0065
24,CTTAGTTA,0.0136 ± 0.12
25,AAAAGCTG,0.271 ± 0.081

row,Sequence,PBM 8-mer E-score
1,TCCAGCAA,0.0563 ± 0.029
2,TGAGAACA,0.115 ± 0.095
3,AACACGTA,0.218 ± 0.0095
4,ATACCTCC,-0.0216 ± 0.038
5,GATAATAC,0.204 ± 0.073
6,AGCATAAA,0.158 ± 0.013
7,ACAAGGGT,0.0627 ± 0.11
8,ATACCATA,0.298 ± 0.029
9,CCGTGCAA,-0.0343 ± 0.018
10,GAGTGACC,-0.141 ± 0.015
11,AAGTAGCC,-0.0862 ± 0.0056
12,ACGTTATA,0.228 ± 0.019
13,TGGCAAAA,-0.0471 ± 0.026
14,ATAGCGTG,0.161 ± 0.019
15,AAGGATAC,-0.00358 ± 0.02
16,GGAATGGA,-0.00962 ± 0.022
17,GGTAAGAA,0.0527 ± 0.1
18,ATAATCAA,0.0671 ± 0.022
19,GCATGTGA,0.236 ± 0.11
20,TAACTATA,0.303 ± 0.0032
21,ACGGTGCT,-0.0206 ± 0.018
22,CAGTCCGG,-0.297 ± 0.023
23,ACTCCTCT,-0.0496 ± 0.01
24,GAGGATAA,0.0253 ± 0.093
25,AAACTTTA,0.2 ± 0.068

row,Sequence,PBM 8-mer E-score
1,GCTCCCCA,0.128 ± 0.042
2,ACGTTATC,0.0863 ± 0.046
3,AAACATAG,0.126 ± 0.018
4,ACTATGCG,0.16 ± 0.042
5,CCGTGCGC,-0.143 ± 0.07
6,CATATAAG,0.154 ± 0.076
7,GCATAGTA,0.277 ± 0.041
8,TATGTGCA,0.175 ± 0.068
9,CTATATAA,0.165 ± 0.12
10,GATGTATA,0.103 ± 0.14
11,ACATATCA,0.262 ± 0.041
12,ATGTTTAG,0.222 ± 0.12
13,ATGCCTCG,0.0473 ± 0.0097
14,CCATGTGC,0.265 ± 0.12
15,ACTAACAA,0.236 ± 0.048
16,CCCCACCC,0.165 ± 0.027
17,AGAATGTA,0.159 ± 0.034
18,ATGCCCAC,0.164 ± 0.033
19,GTGGCACA,0.137 ± 0.017
20,ATATTCAT,0.287 ± 0.04
21,AGGGGTAG,0.123 ± 0.011
22,ACTATAGA,0.117 ± 0.049
